Records with an inconclusive call do not appear. Calls of active or inactive are those of the source. The calls were made as follows: active = hit-call score of the fitted dose curve at least 0.9, where 1 is the maximum; inconclusive = response in the unintended direction; inactive = score below 0.9.
Each molecule was assayed against human RAR-related Orphan Receptor gamma (RORg), RORC (gene 6097) (UniProt P51449) (assay: ATG_RORg_TRANS: Attagene TRANS-FACTORIAL HepG2 Assay for human RAR-related Orphan Receptor gamma (RORg) (AID 2283011)).
human RAR-related Orphan Receptor gamma (RORg), RORC (gene 6097), sequence (P51449 whole entry, looked up): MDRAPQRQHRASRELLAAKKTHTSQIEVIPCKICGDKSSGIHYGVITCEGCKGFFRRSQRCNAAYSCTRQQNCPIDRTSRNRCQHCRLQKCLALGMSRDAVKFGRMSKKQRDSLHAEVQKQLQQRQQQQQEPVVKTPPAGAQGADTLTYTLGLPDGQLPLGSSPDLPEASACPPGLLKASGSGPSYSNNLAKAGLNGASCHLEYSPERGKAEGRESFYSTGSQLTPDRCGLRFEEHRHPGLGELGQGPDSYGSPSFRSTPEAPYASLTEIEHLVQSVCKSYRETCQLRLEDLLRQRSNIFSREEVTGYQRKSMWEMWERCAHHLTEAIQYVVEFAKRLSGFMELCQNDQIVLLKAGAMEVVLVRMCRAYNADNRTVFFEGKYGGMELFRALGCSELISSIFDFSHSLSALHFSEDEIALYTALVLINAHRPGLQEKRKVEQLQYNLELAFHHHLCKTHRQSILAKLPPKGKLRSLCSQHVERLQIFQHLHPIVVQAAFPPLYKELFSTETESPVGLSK
Method: ATG_TRANS is a cell-based, multiplexed-readout assay that uses HepG2, a human liver cell line, with measurements taken at 24 hours after chemical dosing in a 24-well plate.ATG_RORg_TRANS is one of 30 assay component(s) measured or calculated from the ATG_TRANS assay. It is designed to make measurements of mRNA induction, a form of inducible reporter, as detected with fluorescence intensity signals by Reverse transcription polymerase chain reaction (RT-PCR) and Capillary electrophoresis technology.Data from the assay component ATG_RORg_TRANS was analyzed into 1 assay endpoint. This assay endpoint, ATG_RORg_TRANS, was analyzed in the positive analysis fitting direction relative to DMSO as the negative control and baseline of activity. Using a type of inducible reporter, measures of mRNA for gain-of-signal activity can be used to understand the reporter gene at the transcription factor-level as they relate to the gene RORC. Furthermore, this assay endpoint can be referred to as a primary readout, because this assay has produced multiple assay endpoints where this one serves a reporter gene function. To generalize the intended target to other relatable targets, this assay endpoint is annotated to the nuclear receptor intended target family, where the subfamily is orphan.
Human liver HepG2 cells are transiently transfected with multiple reporter transcription units (MRTUs) in 6-well plates using FuGene 6 reagent (Roche; 3 ml FuGene/1 mg DNA). The MRTU constructs are regulated by a cis-regulating element (promoter). […] A major difference between the CIS and TRANS system is that in CIS activities of endogenous TFs are measured, whereas the TRANS assay evaluates changes in activities of exogenous, chimeric NR-Gal4 proteins. […] At the end of 24 hour incubation, total RNA was isolated using TriZol reagent (Invitrogen). The isolated RNA is then reverse-transcribed using oligo(dT) primer and Mo-MLV reverse transcriptase (Invitrogen) with DNAse I (Ambion) treatment for 30 min. The one-tenth of the produced cDNA was amplified by PCR using Taq DNA polymerase (Invitrogen) and two reporter sequence-specific primers. The PCR products were fluorescently labeled by primer extension with 6-arboxyfluorescein (6-FAM) 5'-labeled reporter sequence-specific primer (2 min at 95 C, 20 s at 68 C and 10 min at 72 C) and these products were digested with 5U of HpaI (New England Biolabs) for 2h at 37 C. The fragments were purified using Qiaquick PCR columns (Qiagen), analyzed on an ABI 3130xL genetic analyzer (Applied Biosystems) with peak positions identified by using a set of X-rhodamine (ROX)-labeled MapMarker1000 molecular weight standards (BioVentures). The raw capillary electrophoresis data was processed using Attagraph software (Attagene).
With C=CC(=O)OCC(COC(=O)C=C)(COC(=O)C=C)COC(=O)C=C the outcome was “inactive”.
For CN(CCCC(O)c1cccnc1)N=O (stereo not given), the outcome was “inactive”.
CC1(C)COP(Oc2ccccc2)OC1 was tested, and the outcome was “inactive”.
For CNC(=O)N(C)c1nc2ccccc2s1, the outcome was “inactive”.
In the case of CCOC(=O)CC(=O)CCl, the outcome is reported as “inactive”.
For O=[N+]([O-])c1ccc(Cl)c([N+](=O)[O-])c1, the outcome was “inactive”.
CC(C)(C)c1ccccc1O was tested, and the outcome was “inactive”.
With CCCCCCCCCCBr the outcome was “inactive”.
For Fc1cccc(Cl)c1CCl, the outcome was “inactive”.
Cc1ccc(CCl)cc1 was tested, and the outcome was “inactive”.
For COc1ccc(N)cc1, the outcome was “inactive”.
Nc1nc(N)nc(Cl)n1 was tested, and the outcome was “inactive”.
For N#Cc1ccc(Cl)cc1, the outcome was “inactive”.
OCCCCO was tested, and the outcome was “inactive”.
With Oc1cccc(-c2ccccc2)c1 the outcome was “inactive”.
In the case of CCOC(=O)C(SP(=S)(OC)OC)c1ccccc1 (stereo not given), the outcome is reported as “inactive”.
Nc1ccc(Br)cc1 was tested, and the outcome was “inactive”.
CCOc1cc(C=O)ccc1O was tested, and the outcome was “inactive”.
In the case of CC(C)C(C)(N)C#N (stereo not given), the outcome is reported as “inactive”.
For c1ccc2c(c1)Oc1ccccc1O2, the outcome was “inactive”.
In the case of CS(=O)(=O)c1ccc(C(=O)C2C(=O)CCCC2=O)c(Cl)c1COCC(F)(F)F, the outcome is reported as “inactive”.
In the case of O=c1[nH]c(=O)n(Cl)c(=O)n1Cl, the outcome is reported as “inactive”.
With COc1ccccc1N the outcome was “inactive”.
For CN(C)c1ccc(N=O)cc1, the outcome was “inactive”.
In the case of O=C(N[C@H]1CN2CCC1CC2)c1ccc2c(c1)OCCO2, the outcome is reported as “inactive”.
For C=CC(=O)NC(C)(C)CC(C)=O, the outcome was “inactive”.
With O=C=Nc1ccc(Cl)cc1 the outcome was “inactive”.
OC(Cc1ccccc1Cl)(Cn1cncn1)C1(Cl)CC1 (stereo not given) was tested, and the outcome was “inactive”.
O=C1C=CC(=O)c2ccccc21 was tested, and the outcome was “inactive”.
In the case of CN(C)CCN(C)C, the outcome is reported as “inactive”.
For COCC(=O)N(c1c(C)cccc1C)[C@H](C)C(=O)OC, the outcome was “inactive”.
With CCCCN(CCCC)C(=S)[S-].CCCCN(CCCC)C(=S)[S-].[Ni+2] the outcome was “inactive”.
For CC1CC(=O)O1 (stereo not given), the outcome was “inactive”.
With N#Cc1ccccc1N the outcome was “inactive”.
c1ccc2sc(SNC3CCCCC3)nc2c1 was tested, and the outcome was “inactive”.
In the case of C[C@@H]1O[C@@H](O[C@H]2C[C@@H](O)[C@]3(CO)[C@H]4[C@H](O)C[C@]5(C)[C@@H](C6=CC(=O)OC6)CC[C@]5(O)[C@@H]4CC[C@]3(O)C2)[C@H](O)[C@H](O)[C@H]1O, the outcome is reported as “inactive”.
For Nc1nc(=S)[nH][nH]1, the outcome was “inactive”.
With CCCCN(CCCC)C(=S)S the outcome was “inactive”.
With O=C(CCl)NCO the outcome was “inactive”.
O=C(NC(=O)c1c(F)cccc1F)Nc1cc(Cl)c(F)c(Cl)c1F was tested, and the outcome was “inactive”.

— PubChem BioAssay (EPA / NIEHS)
